Results as given in PubChem BioAssay (NCI).
Several values for one entry are separate records, joined by “and”; a condition that tells them apart may be missing. Equal entries are not always repeated. This is part of a sample that, as a whole, favours compounds with a hit. Of some 83,000 tested, about 20% had one in any assay.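 The endpoint reported here, percent growth, reads 100 for growth as untreated, 0 for no net growth and -100 for all cells dead.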 Activity calls are given as the source filed them. The calls were made as follows: active = growth percent below 10; inactive = the rest.

Tests used:
Experiment in all cases: NCI-60 one-dose screen, 48 h (100 = growth as untreated, 0 = no growth, -100 = all killed)
Conditions in all cases: 10 µM unless noted
[1] = tested on: DU-145 prostate
[2] = tested on: K-562 leukemia
[3] = tested on: MALME-3M melanoma
[4] = tested on: MDA-MB-231 breast
[5] = tested on: RXF 393 renal
[6] = tested on: SF-268 CNS
[7] = tested on: SF-295 CNS
[8] = tested on: SF-539 CNS
[9] = tested on: UACC-257 melanoma
[10] = tested on: M14 melanoma

Row | Structure (SMILES) | growth [1] | growth [2] | growth [3] | growth [4] | growth [5] | growth [6] | growth [7] | growth [8] | growth [9] | growth [10]
1 | O=S(=O)(Nc1cc(Sc2cccc3cccnc23)c(O)c2ccccc12)c1ccc(F)cc1 | -25.4% (active) | -20.1% (active) | -14% (active) | 19.6% (inactive) | -5.08% (active) | 8.15% (active) | 22.1% (inactive) | -15.6% (active) | -24.8% (active) | -42.8% (active)
2 | COCCn1cc(-c2csc(-c3cn(C)c4ccc(F)cc34)n2)c2cccnc21 | 69.9% (inactive) | 2.01% (active) | 84.8% (inactive) | 51.5% (inactive) | 72.3% (inactive) | 77.2% (inactive) | 73.7% (inactive) | 78.1% (inactive) | 83.8% (inactive) | 50.5% (inactive)
3 | CCOc1ccc(N2C(N)=NC(N)=NC2(C)C)cc1 | 15.3% (inactive) and 104% (inactive) | 10% (inactive) and 72.3% (inactive) | 25.3% (inactive) and 91.9% (inactive) | 49.5% (inactive) and 102% (inactive) | -4.94% (active) and 98.1% (inactive) | 42.1% (inactive) and 97.5% (inactive) | -31.9% (active) and 95.8% (inactive) | -29.1% (active) and 92.4% (inactive) | 19.3% (inactive) and 72.1% (inactive) | 24.2% (inactive) and 89.3% (inactive)
4 | N=C(N)c1ccc(-c2ccc(-c3ccc(F)cc3)s2)nc1 | 81.5% (inactive) | 0.099% (active) | 89.5% (inactive) | 57.1% (inactive) | 80.1% (inactive) | 87.6% (inactive) | 79.5% (inactive) | 79.6% (inactive) | 93% (inactive) | 76.1% (inactive)
5 | COc1ccc2nc3cc(Cl)ccc3c(NCCCNCCC(C)O)c2c1 (stereo not given) | -16.2% (active) | -18.1% (active) | -76.1% (active) | -47.5% (active) | -67.6% (active) | -25.9% (active) | -11.9% (active) | -56.9% (active) | -83.9% (active) | -82% (active)
6 | Clc1ccc(Nc2nc(Nc3ccc(Cl)cc3)nc(Nc3ccc(-c4cc(-c5cccc(Cl)c5)on4)cc3)n2)cc1 | 110% (inactive) | 85.9% (inactive) | 128% (inactive) | 81.3% (inactive) | 39.3% (inactive) | 87.7% (inactive) | 102% (inactive) | 102% (inactive) | 108% (inactive) | 94.8% (inactive)
7 | O=C1OCC2=C1C(c1cccc(C(F)(F)F)c1)c1cc3c(cc1N2CCO)OCCO3 (stereo not given) | 16% (inactive) | 9.6% (active) | 49.5% (inactive) | 37.6% (inactive) | 10.9% (inactive) | 38.8% (inactive) | 0.743% (active) | -8.3% (active) | 65.3% (inactive) | -6.89% (active)
8 | O=C1/C(=C/c2ccccc2[N+](=O)[O-])Cc2ccccc21 | 32.7% (inactive) and 41.5% (inactive) | 10.5% (inactive) and 6.16% (active) | 23.7% (inactive) and 60.2% (inactive) | -9.95% (active) and 31.3% (inactive) | -4.67% (active) and -0.599% (active) | 66% (inactive) and 42.8% (inactive) | 23% (inactive) and 28.3% (inactive) | 24.2% (inactive) and 34.3% (inactive) | 64.4% (inactive) and 71.8% (inactive) | 42.7% (inactive) and 57.8% (inactive)
9 | O=C(CCl)N(O)c1ccc(/C=C/c2ccccc2)cc1 | 90.3% (inactive) and 86.6% (inactive) | 64% (inactive) and 46.1% (inactive) | 95.3% (inactive) and 84.2% (inactive) | 82.1% (inactive) and 66.5% (inactive) | 99.9% (inactive) and 71.3% (inactive) | 84.7% (inactive) and 72.8% (inactive) | 95.5% (inactive) and 80.9% (inactive) | 94.3% (inactive) and 93.4% (inactive) | 103% (inactive) | 75% (inactive) and 71.8% (inactive)
10 | C#CCOc1cccc(Nc2ncc3ncn(C4CCN(C(=O)CCl)C4)c3n2)c1 (stereo not given) | 84% [6.25 µM] (inactive) | 5.61% [6.25 µM] (active) | 14.3% [6.25 µM] (inactive) | 2.24% [6.25 µM] (active) | -51.9% [6.25 µM] (active) | 40.2% [6.25 µM] (inactive) | 89% [6.25 µM] (inactive) | 68.7% [6.25 µM] (inactive) | 72.6% [6.25 µM] (inactive) | 24% [6.25 µM] (inactive)
11 | Cc1ccc(-c2nc3nc(-c4ccc(Br)cc4)nc(N4CCCNCC4)c3o2)cc1 | 14.2% (inactive) | -48.4% (active) | 88.3% (inactive) | -57% (active) | 87.1% (inactive) | 98.6% (inactive) | 69.2% (inactive) | 3.79% (active) | 103% (inactive) | -54.2% (active)
12 | O=C(/C=C/c1ccc(Cl)s1)c1ccc(Cl)s1 | 97.8% (inactive) and 114% (inactive) | 95% (inactive) and 92.6% (inactive) | 114% (inactive) | 108% (inactive) and 112% (inactive) | 90.8% (inactive) and 89.7% (inactive) | 100% (inactive) and 109% (inactive) | 90.7% (inactive) | 114% (inactive) and 98.3% (inactive) | 101% (inactive) and 103% (inactive) | 101% (inactive) and 115% (inactive)
13 | CCCCSc1ccc2nc(-c3ccc(OCCCN=C(N)N)cc3)cn2c1 | 73.4% (inactive) | 32.9% (inactive) | 23.2% (inactive) | 51.2% (inactive) | 45.6% (inactive) | 50.9% (inactive) | 52.7% (inactive) | 9.52% (active) | 85.7% (inactive) | 72.5% (inactive)
14 | CN1CCN(Cc2ccc(NC(=O)c3nc4ccc5[nH]ncc5c4c4c3CCCC4)cc2C(F)(F)F)CC1 | -73.1% (active) | -48.4% (active) | -75.7% (active) | -81.2% (active) | -97.1% (active) | -75.7% (active) | -67.7% (active) | -89.3% (active) | -80.3% (active) | -64.1% (active)
15 | COc1ccc(-c2cc(=O)c3c(O)cc(O)cc3o2)cc1 | 103% (inactive) and 97.8% (inactive) | 91.5% (inactive) | 113% (inactive) and 110% (inactive) | 113% (inactive) and 91.4% (inactive) | 121% (inactive) and 116% (inactive) | 98.5% (inactive) and 99.4% (inactive) | 101% (inactive) and 104% (inactive) | 94.5% (inactive) and 105% (inactive) | 127% (inactive) and 126% (inactive) | 118% (inactive) and 122% (inactive)
16 | C=C(CNCCc1ccc(O)cc1)[C@@H]1CC[C@]2(CO)CC[C@]3(C)[C@H](CC[C@@H]4[C@@]5(C)CCC(NCCc6ccc(O)cc6)C(C)(C)[C@@H]5CC[C@]43C)[C@@H]12 (stereo not given in full) | -98.6% (active) | -72.9% (active) | -88.2% (active) | -87.1% (active) | -91.2% (active) | -81.5% (active) | -92.9% (active) | -88.2% (active) | -80.5% (active) | -85.4% (active)
17 | COc1ccc(C(=O)N/N=C/c2ccc(O)cc2O)cc1Nc1ccnc(C(F)(F)F)c1 | 48.1% (inactive) | 26.6% (inactive) | 9.52% (active) | 51.6% (inactive) | 49% (inactive) | 49.9% (inactive) | 22.7% (inactive) | 10.3% (inactive) | 33.1% (inactive) | 2.43% (active)
18 | Cn1ccnc1CN1CCSC(C(=O)Nc2ccccc2)C1 (stereo not given) | 100% (inactive) | 92.1% (inactive) | 96.6% (inactive) | 104% (inactive) | 94.2% (inactive) | 95.1% (inactive) | 92.9% (inactive) | 96% (inactive) | 79.6% (inactive) | 98.1% (inactive)
19 | CN1C(=O)N(C)C2(c3ccccc3)N(CC(=O)Nc3ccccc3O)C(=O)NC12c1ccccc1 (stereo not given) | 110% (inactive) | 101% (inactive) | 107% (inactive) | 101% (inactive) | 113% (inactive) | 96.5% (inactive) | 101% (inactive) | 96.4% (inactive) | 125% (inactive) | 105% (inactive)
20 | COc1cc2cc(NCc3ccncc3)nc(C)c2cc1OC | 107% (inactive) | 126% (inactive) | 108% (inactive) | 85.9% (inactive) | 98.5% (inactive) | 81.9% (inactive) | 71.3% (inactive) | 89.3% (inactive) | 79.3% (inactive) | 82% (inactive)
21 | N#CSc1c[nH]c2ccc(/C=C/C(=O)/C=C(/C=C/c3ccc4[nH]cc(SC#N)c4c3)OB(F)F)cc12 | 1.62% (active) | -27.2% (active) | -32.6% (active) | -35.9% (active) | -64.4% (active) | 2.42% (active) | 35.7% (inactive) | -13.2% (active) | -29.8% (active) | -39.9% (active)
22 | Clc1cccc(Nc2ncnc3ccc(-c4cncc(-n5cnnn5)c4)cc23)c1 | 43.5% (inactive) | 71.5% (inactive) | 88.2% (inactive) | 67.3% (inactive) | 48.4% (inactive) | 70.6% (inactive) | 76.9% (inactive) | 87.3% (inactive) | 92.9% (inactive) | 53.2% (inactive)
23 | CN1CCN(CCCN2c3ccccc3Sc3ccc(Cl)cc32)CC1 | 91% (inactive) and 104% (inactive) | 42.3% (inactive) and 39.7% (inactive) | 91.6% (inactive) | 70.7% (inactive) and 55.1% (inactive) | 47% (inactive) and 63% (inactive) | 82.3% (inactive) and 88.2% (inactive) | 85.7% (inactive) and 82.5% (inactive) | 85.1% (inactive) | -34.7% (active) and 53.2% (inactive) | -53.2% (active) and 63.3% (inactive)
